Data published in the supplement of paper PMC6555819.

What was measured:
Test in all cases: PBM binding z-score (relative to random genomic background probes); higher = stronger binding; sequences stand for … in GC…GCGATTGACAGCGTAGAATGAAGG
[1] = test system: FXR:RXRa (NR concentration 270 nM, RXRa partner concentration 90 nM)
Summary of the method: (§1)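 Ligand-free nuclear receptor dimers were applied to custom Agilent 4×180K protein-binding microarrays whose double-stranded probes carried direct-repeat seeds, single-nucleotide variants, half-site ablations and random human genomic background sequences in 34-nt variable regions. Incubation lasted 1 h. Binding z-scores were computed against the random background probes from regression-normalized fluorescence.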

[2] = test system: LXRa:RXRa (NR concentration 270 nM, RXRa partner concentration 90 nM)
Summary of the method: as §1

[3] = test system: LXRa homodimer (NR concentration 270 nM)
Summary of the method: as §1

[4] = test system: LXRb:RXRa (NR concentration 270 nM, RXRa partner concentration 90 nM)
Summary of the method: as §1

[5] = test system: LXRb homodimer (NR concentration 270 nM)
Summary of the method: as §1

[6] = test system: PPARa:RXRa (NR concentration 270 nM, RXRa partner concentration 90 nM)
Summary of the method: as §1

[7] = test system: PPARg:RXRa (NR concentration 180 nM, RXRa partner concentration 90 nM)
Summary of the method: as §1

[8] = test system: PPARg:RXRa 270nM:90nM, anti-RXR (NR concentration 270 nM, RXRa partner concentration 90 nM)
Summary of the method: as §1

[9] = test system: PPARg:RXRa 30nM:10nM, anti-RXR (NR concentration 30 nM, RXRa partner concentration 10 nM)
Summary of the method: as §1

[10] = test system: PPARg:RXRa 90nM:30nM, anti-RXR (NR concentration 90 nM, RXRa partner concentration 30 nM)
Summary of the method: as §1

[11] = test system: PPARg:RXRa DBDmut IVT, anti-RXR (DBD mutation: RXRa K156A/R161A, NR concentration 270 nM, RXRa partner concentration 90 nM)
Summary of the method: as §1

[12] = test system: PPARg:RXRa IVT, anti-PPARg (NR concentration 270 nM, RXRa partner concentration 90 nM)
Summary of the method: as §1

[13] = test system: PPARg DBDmut:RXRa IVT, anti-PPARg (DBD mutation: PPARg1 K132A/R137A, NR concentration 270 nM, RXRa partner concentration 90 nM)
Summary of the method: as §1

[14] = test system: PPARg DBDmut IVT, anti-PPARg (DBD mutation: PPARg1 K132A/R137A, NR concentration 270 nM)
Summary of the method: as §1

[15] = test system: PPARg homodimer (NR concentration 180 nM)
Summary of the method: as §1

[16] = test system: PXR:RXRa (NR concentration 270 nM, RXRa partner concentration 90 nM)
Summary of the method: as §1

[17] = test system: PXR homodimer (NR concentration 270 nM)
Summary of the method: as §1

[18] = test system: RARa:RXR (NR concentration 270 nM, RXRa partner concentration 90 nM)
Summary of the method: as §1

[19] = test system: RARa homodimer (NR concentration 270 nM)
Summary of the method: as §1

[20] = test system: RARb:RXRa (NR concentration 270 nM, RXRa partner concentration 90 nM)
Summary of the method: as §1

Sequence	PBM binding z-score [1]	PBM binding z-score [2]	PBM binding z-score [3]	PBM binding z-score [4]	PBM binding z-score [5]	PBM binding z-score [6]	PBM binding z-score [7]	PBM binding z-score [8]	PBM binding z-score [9]	PBM binding z-score [10]	PBM binding z-score [11]	PBM binding z-score [12]	PBM binding z-score [13]	PBM binding z-score [14]	PBM binding z-score [15]	PBM binding z-score [16]	PBM binding z-score [17]	PBM binding z-score [18]	PBM binding z-score [19]	PBM binding z-score [20]
GCTAGCAGGCCATTTTGGTCACTCAATGACGGGC	-0.64	-0.754	-1.03	-0.967	-0.971	-0.67	0.24	-0.925	-0.857	-0.861	0.582	-0.122	-1.08	-1.4	-1.14	-0.775	-0.836	-0.995	-1.3	0.0531
GCAGACAGGTGAAACGCAGCTAACTCAGGGTGGC	-0.722	-0.436	-0.887	-0.728	-1.13	0.359	0.371	-0.353	-0.974	-0.585	0.771	0.278	-1.29	-0.6	-1.08	-0.921	-0.971	-0.616	-1.12	0.0872
GGAACGAGGGCATTCGAGTTGACAGCATGGCGAT	1.65	1.9	-0.394	-0.0362	-0.953	1.34	0.875	0.675	-0.547	-0.0204	2.98	2.46	0.222	-0.00883	-0.393	3.85	1.46	0.951	-0.555	1.87
GCTGCTAGGTCAGGTTGGTCAGATAACGGGTACG	1.44	0.895	-0.305	0.708	0.0296	1.5	1.03	1.12	-0.213	0.38	2.83	2.3	-0.406	-0.502	0.742	0.425	-0.0616	0.792	0.212	3.22
GGAACGTGGGCAAAGTTGATAGCATCTGTCGACG	-0.58	-0.566	-0.508	-0.667	-0.939	0.742	1.45	3.26	0.952	2.7	-0.0354	0.169	-0.243	-0.6	0.0888	-0.428	-0.473	-0.469	-0.252	0.113
CCTACTGGGCCAAGGTCATTGATCAGTCAAAGCA	2.95	3.12	1.06	2.74	-0.497	4.1	4.15	4.44	1.5	3.81	3.5	4.5	-0.374	-1.03	1.27	3.3	0.534	3.29	-0.4	3.27
TCAGACAGATGAAGGTAACTCAGGTACGCAGTCG	0.719	0.98	-0.272	0.763	-0.545	0.832	0.832	2.06	4.27	3.3	2.29	0.179	-0.273	-0.478	0.326	0.521	0.216	0.684	0.265	0.227
TCTTGTAGATCAAGAGAGGTTAAGAAAGTGCGCT	0.516	3.28	0.0219	1.46	-0.672	1.44	-0.217	1.2	2.19	1.72	0.899	0.319	-0.033	-0.382	-0.0736	2.95	0.139	1.6	-0.753	0.635
ATCGAAAGGTCGAGGTGAGTAGAGAGAAAGGGAA	4.27	3.47	0.0492	2.46	0.462	4.49	3.29	3.59	1.45	2.36	0.416	2.34	1.55	0.427	1.76	2.19	0.327	3.31	1.21	4.11
TCTTGTAGAGCAAGCAGGTTAAGAAAGCCTGAGT	-0.159	-0.27	-0.458	-0.282	-1.49	0.415	-0.461	0.511	1.29	1.1	1.77	0.824	-0.533	-0.908	-0.862	-0.144	-0.157	-0.225	-0.639	-0.127
CCGACTGGGGCAAAGGTTACTATACTCAGTACGA	1.1	1.13	0.145	1.83	-0.765	4.86	10.7	8.89	8.85	9.45	4.92	5.73	-0.179	-0.335	1.41	1.93	-0.04	3.21	-0.0301	1.86
ACAGACAGGTGATGAAGGTAACTGAGGCTATCAT	0.003	-0.0614	-0.296	-0.234	-0.411	0.0902	0.558	0.0724	-0.0753	0.0172	0.31	0.434	0.949	0.0407	0.301	-0.124	0.0874	0.438	0.583	0.369
CCGAGTAGGTTATTGGGCATTCAGGCAACGGTGA	0.0641	0.327	0.00288	-0.0396	-0.644	0.768	1.19	2.31	0.262	1.6	3.85	2.72	-1.32	-0.589	0.636	-0.415	-0.545	-0.107	-0.0218	0.472
CGAAGTAGGTCATTGACAGGACAGTGAATAGTAA	4.75	3.56	0.791	2.6	0.392	5.05	7.92	6.67	4.6	6.57	8.42	8.66	3.43	2.58	2.08	2.16	0.395	2.66	0.16	3.58
TCATATTGGTAAACAGGTGAAAGTCCGTAAGTTA	1.17	0.929	0.49	1.15	0.247	1.66	0.821	2.67	4.04	3.3	2.2	1.5	0.411	1.32	1.25	1.03	0.511	1.35	1.38	0.73
TATACAGGGTCAAAGGCCCGAGTACGAATGTCGA	6.5	6.07	1.91	4.39	2	5.84	6.14	6.28	2.84	5.12	1.95	4.09	1.37	0.769	1.13	3.57	0.0932	4.41	0.102	4.33
ACTAGTTGGTCAGCCGAGGTCACACACAATTCGG	3.43	3	2.4	3.32	0.882	3.85	2.34	2.6	0.926	2.06	1.8	3.12	0.481	1.14	3.29	5.43	2.13	5	1.82	3.58
GATACAGGGTCAAGGCCAGATTACGCGTATTGAT	7.02	4.53	0.129	4.07	0.268	5.77	5.99	5.29	2.36	4.09	2.74	4.03	2.24	1.3	3.72	4.43	0.645	5.48	1.59	4.65
CCTTGTTGGTCAGGAGGTCACACACCGGATATGA	3.65	3.45	2.55	3.64	0.947	4.07	3.37	3.8	1.66	2.83	1.61	3.58	0.862	0.471	2.86	4.22	1.27	4.37	1.82	3.85
